High-throughput results from PubChem BioAssay.
Compounds with a hit are over-represented: about 12% of the library has one in this group of screens.
USP17 inh: blocks human USP17 ubiquitin-rhodamine cleavage; A8MUK1; purified USP17, Ub-rhodamine cleavage fluorescence, 3 h; inhibition, % at 50 µM; 47,000 compounds, 6.5% hits; AID 1645855
USP7 block: inhibitors of human USP7 deubiquitinase; inhibition, % at 20 µM; Q93009; 47,000 compounds, 0.3% hits; purified USP7, Ub-rhodamine cleavage fluorescence
USP8 inh: blocks human USP8 ubiquitin-rhodamine cleavage; purified USP8, Ub-rhodamine cleavage fluorescence, 30 min; inhibition, % at 20 µM; 47,000 compounds, 4.2% hits
USP30 block: blocks human USP30 ubiquitin-rhodamine cleavage; Q70CQ3; purified USP30, Ub-rhodamine cleavage fluorescence; inhibition, % at 25 µM; 47,000 compounds, 5.3% hits; AID 1645860
USP10 inh: human USP10 deubiquitinase inhibition; Q14694; AID 1645856; 47,000 compounds, 1.1% hits; purified USP10, Ub-rhodamine fluorescence, 60 min; inhibition, % at 20 µM
UCHL1 inh: inhibitors of human UCHL1 deubiquitinase. inhibition, % at 20 µM. 47,000 compounds, 0.2% hits. AID 1645859. purified UCHL1, Ub-rhodamine cleavage fluorescence
Of the large screens only hits and unclear results are named; the others gave an inactive call. No stated cut-off is given here; in the data, active means inhibition above about 30%; inactive means the rest.

CCC1=C(c2ccc(C)cc2)S(=O)(=O)NC1=NCC(=O)NCc1ccccc1F	USP17 inh 60
COC[C@@H]1C[C@@]1(CN1CCN(CC2CCOCC2)CC1)c1ccccc1	none
O=C1C/C(=C\c2cccc(Br)c2)Cc2ccccc21	none
COc1ccc(C)cc1NC(=O)c1ccc(-n2nc(C)cc2C)nn1	none
CCN(C=C1NC(=O)c2ccccc2N1)CC(=O)Nc1ccc(Cl)c(C(F)(F)F)c1	USP8 inh 30.3
Cc1c(Cl)cccc1NC(=O)c1ccc(CN2CCc3ccccc3C2)cc1	none
Cc1cc(C)n(-c2ccc(C(=O)NCc3ccc(F)cc3)cn2)n1	USP17 inh 48.8, USP30 block 68.5
CC(C)(C)NC(=O)N1CCC(n2c(-c3ccc(F)cc3)nc3cccnc32)C1 (centres undefined)	none
CC(OC(=O)c1cc(S(=O)(=O)Nc2ccccc2F)ccc1Cl)C(=O)Nc1ccc([N+](=O)[O-])cc1C(F)(F)F (centres undefined)	USP10 inh 36
O=C(c1cc(-c2ccc(Cl)cc2)n[nH]1)N1CCN(c2ccc(N3CCOCC3)nn2)CC1	none
Cc1cccc(NC(=O)Cn2c(N3CCOCC3)nc3cc(C)n(C)c3c2=O)c1	USP17 inh 47.5, USP30 block 60.8
CC(C)(C)c1ccc(C(=O)Nc2ccc(O)c(-c3nc4cnccc4o3)c2)cc1	USP8 inh 61
Cc1ccc(-n2nnc(C(=O)Nc3ccc(F)cc3F)c2C)cc1	none
COc1ccc(OC)c(NC(=O)C(C)N2c3cccc4cccc(c34)S2(=O)=O)c1 (centres undefined)	USP8 inh 41
O=C(CSc1ccc2nnc(-c3cccc(F)c3)n2n1)N1CCCc2ccccc21	USP17 inh 62.6, USP8 inh 38.5, USP30 block 72.9
Cc1cccc(-c2nc3n(CC(=O)Nc4ccc(Cl)cc4)c(C)cc(=O)n3n2)c1	USP17 inh 68
Cc1ccc(S(=O)(=O)N2CC[C@@H]3CN(C(=O)c4ccccc4)[C@@H]3C2)cc1	USP30 block 35
CCOc1ccc(-n2c(SCC(=O)Nc3ccc(C)cc3)nnc2-c2c[nH]c3ccccc23)cc1	USP17 inh 63, USP8 inh 97, USP30 block 56, USP10 inh 71
O=C1C/C(=C\c2cccc([N+](=O)[O-])c2)Cc2ccccc21	USP30 block 38
O=C(Nc1ccc(OCc2ccccc2)cc1)NC1Cc2ccccc2C1	none
Nc1c(C(=O)NCc2ccc3c(c2)OCO3)nnn1Cc1ccc(Br)cc1F	USP8 inh 83, USP30 block 75, USP10 inh 31 (no result: USP17 inh)
O=C(Cn1cnc2ccccc2c1=O)NC(c1ccccc1)c1ccccc1	USP30 block 33
COc1cccc(-n2c(C)cc(/C=C3/C(=N)N4C(c5ccccc5)=CSC4=NC3=O)c2C)c1	none (no result: USP17 inh)
Cn1c(=O)c2c(nc(CN3CCOCC3)n2Cc2ccc(F)cc2)n(C)c1=O	none
COc1cccc(C(=O)Nc2ccccc2-c2nc(-c3ccncc3)no2)c1	USP30 block 39
Cc1ccc(C(=O)Nc2cc3c4c(c2)C(C)C(=O)N4CCC3)cc1 (centres undefined)	none
O=c1c2c(nc3cc(C4CC4)[nH]n13)CCN(Cc1cccc(F)c1)C2	none
CCc1nnc(NC(=O)c2nnn(-c3ccccc3Cl)c2C)s1	USP30 block 37
Cc1ccc(-c2c3c4n(c(-c5ccc(Cl)cc5)cn4c2C(=O)Nc2ccccc2Cl)CCCC3)cc1	USP8 inh 43
O=C(Cn1c(-c2nc(-c3cccc(F)c3)no2)cccc1=O)NCc1ccco1	USP17 inh 40, USP8 inh 87, USP10 inh 38
COc1cc(C(=O)OCc2ccc(O[C@@H]3O[C@H](CO)[C@@H](O)[C@H](O)[C@H]3O)cc2)ccc1O	none
O=c1c2cnc(N3CCCCC3)nc2ccn1Cc1ccc2c(c1)OCO2	USP8 inh 42
CCOC(=O)c1cc2c(ccn2C)n1Cc1ccc(C#N)cc1	USP8 inh 71
